Calls of active or inactive are those of the source.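 Rule for the calls, unless noted: active = inhibition at or above 50% at 10 µM; inactive = inhibition below 50%.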
Assays:
[1] = inhibitors of TNFa-induced NFkB p65 translocation, primary screen, imaging, HUVEC, MLSMR starter and 10KST1 sets (AID 438;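 active = inhibition above 20% together with a positive visual image hit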;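 note: compound added about 3h40 before a 20 min TNFalpha stimulation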;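 for inhibition: signal is the nuclear over cytoplasmic p65 intensity ratio per well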); details: HUVEC TNFa-induced p65 nuclear translocation; cell count: measured here: nuclei count (cytotoxicity indicator), at 2.08 µM; inhibition: at 2 µM, stronger effect = higher value, 0% TNFa-plus-vehicle, 100% no-TNFa wells
[2] = inhibitors of mutant huntingtin aggregation, primary screen, imaging, exon1htt(103Q)mCFP cells, high-content imaging (AID 483;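 active = visual image review flags a hit and inhibition of aggregation exceeds 20%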;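 note: compound exposure lasted 3 days before fixation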;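 for nuclei count: percent of the per-plate median nuclei count of sample wells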); details: exon1htt(103Q)mCFP cell line, aggregate imaging, at 2 µM; inhibition of aggregation: stronger effect = higher value; nuclei count: measured here: cell count, toxicity
[3] = inhibitors of E-selectin induction by TNFa, primary screen, imaging, HUVEC, immunofluorescence, MLSMR starter and 10KST1 sets (AID 487;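 active = visually confirmed hit in the image check and inhibition above 20%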;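 for inhibition: signal is fraction of cell area covered by stained E-selectin grains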;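 for nuclei count: 100% = median nuclei count of all wells on the same plate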); details: HUVEC TNFalpha-induced E-selectin immunofluorescence imaging, at 2 µM; inhibition: stronger effect = higher value; nuclei count: measured here: cell number, toxicity
[4] = biological target: Voltage-gated potassium channel subunit beta-2 (Rattus norvegicus) (UniProt P62483); assay: KvBeta enzyme negative modulators, primary screen, biochemical, NADPH fluorescence (AID 622;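 active = fluorescence slope higher than the sample average by over 3 SD, cut at about -0.22 in these data, passing the limit was not always enough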;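 note: slope of raw intensity against log time taken from 70 to 1610 s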); details: recombinant KvBeta, 4-cyanobenzaldehyde reduction, at 10 µM, stronger effect = higher value
Voltage-gated potassium channel subunit beta-2 (Rattus norvegicus), sequence (P62483 whole entry, looked up): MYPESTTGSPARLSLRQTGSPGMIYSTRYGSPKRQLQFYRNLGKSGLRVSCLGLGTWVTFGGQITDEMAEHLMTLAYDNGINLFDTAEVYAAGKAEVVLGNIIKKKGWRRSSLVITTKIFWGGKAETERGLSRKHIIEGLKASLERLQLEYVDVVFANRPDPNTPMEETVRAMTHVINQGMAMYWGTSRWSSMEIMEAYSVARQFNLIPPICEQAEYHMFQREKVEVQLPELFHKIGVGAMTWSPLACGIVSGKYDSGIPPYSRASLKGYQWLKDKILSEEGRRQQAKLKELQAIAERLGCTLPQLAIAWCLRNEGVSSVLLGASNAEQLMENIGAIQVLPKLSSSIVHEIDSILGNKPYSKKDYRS

[5] = biological target: Voltage-gated potassium channel subunit beta-2 (Rattus norvegicus) (UniProt P62483); assay: KvBeta positive modulators, primary screen, biochemical, NADPH fluorescence (AID 623;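 active = NADPH fluorescence slope more negative than the mean of all samples by about 3 SD, 99.7% confidence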;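 note: fluorescence intensity change per second fitted from 20 to 320 s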); details: Recombinant KvBeta, NADPH fluorescence decrease slope, 10 min; at 10 µM; stronger effect = lower value
[6] = biological target: Alpha-2C adrenergic receptor (Homo sapiens) (UniProt P18825); assay: modulators of alpha2C/GIRK thallium flux, primary screen, cell-based, HEK293 alpha2C/GIRK1/2 (AID 624;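 active = fluorescence slope after compound addition differing from the mean of all screened samples at 99.7% confidence, in either direction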;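 note: slope of fluorescence ratio to pre-addition baseline per second over 15 to 24 s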); details: thallium flux BTC fluorescence, at 10 µM, actives lie on both sides
Alpha-2C adrenergic receptor (Homo sapiens), sequence (P18825 whole entry, looked up): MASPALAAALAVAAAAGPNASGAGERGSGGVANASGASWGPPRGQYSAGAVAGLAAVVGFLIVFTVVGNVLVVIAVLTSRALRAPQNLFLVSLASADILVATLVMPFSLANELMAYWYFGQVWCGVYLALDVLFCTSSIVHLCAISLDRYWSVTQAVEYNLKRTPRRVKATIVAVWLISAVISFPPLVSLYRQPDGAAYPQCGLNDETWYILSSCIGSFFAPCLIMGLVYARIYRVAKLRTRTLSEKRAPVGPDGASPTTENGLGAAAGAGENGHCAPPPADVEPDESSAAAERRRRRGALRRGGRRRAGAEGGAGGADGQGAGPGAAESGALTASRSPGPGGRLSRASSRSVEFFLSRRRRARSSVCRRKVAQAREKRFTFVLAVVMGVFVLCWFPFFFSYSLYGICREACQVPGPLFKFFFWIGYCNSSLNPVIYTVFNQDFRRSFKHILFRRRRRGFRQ

[7] = inhibitors of Sendai virus-induced IRF3 signaling, primary screen, TLR/RLR signaling modifier project, cell-based, Sendai virus stimulus, luciferase, 10K MLSCN set (AID 602276); details: HEK293 RL24 IRF3 luciferase reporter, at 10 µM, stronger effect = higher value;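 note: firefly luciferase from ISG56 promoter only with Renilla not read in this screen; 0% = Sendai virus plus DMSO and 100% = medium plus DMSO without virus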
[8] = inhibitors of poly I:C-induced TLR3 signaling, primary screen, cell-based, poly I:C stimulus, luciferase, 10K MLSCN set (AID 602277;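 active = inhibition of the reporter signal at or above 50%; inactive = inhibition below 50%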); details: HEK293-TLR3 RL24 IRF3 luciferase reporter, at 10 µM, stronger effect = higher value

**Q.** With `CC(=O)O[C@H]1CSC[C@H]1NC(=O)c1ccccc1` as the molecule, how does the cell count [1] read?
**A.** 467

**Q.** What about the inhibition [1] of the same molecule?
**A.** 10.9% (inactive)

**Q.** What about the inhibition of aggregation [2] of the same molecule?
**A.** 9.1% (inactive)

**Q.** And the nuclei count [2]?
**A.** 96.2%

**Q.** And the inhibition [3]?
**A.** 21.9% (inactive)

**Q.** What about the nuclei count [3] of the same molecule?
**A.** 111%

**Q.** What about the fluorescence slope [4] of the same molecule?
**A.** -0.509 (inactive)

**Q.** And the NADPH fluorescence slope [5]?
**A.** -1.7e-05 (inactive)

**Q.** What about the slope [6] of the same molecule?
**A.** 0.00411 (inactive)

**Q.** What about the inhibition [7] of the same molecule?
**A.** 16.6% (inactive)

**Q.** And the inhibition [8]?
**A.** 16.9% (inactive)

**Q.** With `CCN(CC)S(=O)(=O)c1ccc(Br)c(OC)c1` as the molecule, how does the cell count [1] read?
**A.** 374

**Q.** And the inhibition [1]?
**A.** 4.5% (inactive)

**Q.** And the inhibition of aggregation [2]?
**A.** -7.1% (inactive)

**Q.** What about the nuclei count [2] of the same molecule?
**A.** 100%

**Q.** And the inhibition [3]?
**A.** -15.1% (inactive)

**Q.** And the nuclei count [3]?
**A.** 107%

**Q.** What about the fluorescence slope [4] of the same molecule?
**A.** -0.371 (inactive)

**Q.** And the NADPH fluorescence slope [5]?
**A.** -5.2e-05 (inactive)

**Q.** And the slope [6]?
**A.** 0.00493 (inactive)

**Q.** And the inhibition [7]?
**A.** 18.3% (inactive)

**Q.** And the inhibition [8]?
**A.** 34.5% (inactive)

**Q.** Which results are given for `Cc1ccc(/C=c2\s/c(=C(/C#N)C(=O)N3CCCC3)n(Cc3ccco3)c2=O)s1`?
**A.** cell count [1]: 627; inhibition [1]: 2.8% (inactive); inhibition of aggregation [2]: -17.3% (inactive); nuclei count [2]: 101%; inhibition [3]: -28.1% (inactive); nuclei count [3]: 136%; fluorescence slope [4]: -0.59 (inactive); NADPH fluorescence slope [5]: 2e-05 (inactive); slope [6]: 0.00315 (inactive); inhibition [7]: 16.4% (inactive); inhibition [8]: -21.1% (inactive)

**Q.** With `Cc1c(C#N)c2ccccc2n1CC(=O)N1CCc2ccccc2C1` as the molecule, how does the cell count [1] read?
**A.** 583

**Q.** And the inhibition [1]?
**A.** 6% (inactive)

**Q.** And the inhibition of aggregation [2]?
**A.** 8.7% (inactive)

**Q.** And the nuclei count [2]?
**A.** 95.3%

**Q.** What about the inhibition [3] of the same molecule?
**A.** 11.5% (inactive)

**Q.** And the nuclei count [3]?
**A.** 114%

**Q.** And the fluorescence slope [4]?
**A.** -0.581 (inactive)

**Q.** And the NADPH fluorescence slope [5]?
**A.** -4.4e-05 (inactive)

**Q.** What about the slope [6] of the same molecule?
**A.** 0.00747 (inactive)

**Q.** What about the inhibition [7] of the same molecule?
**A.** -9.66% (inactive)

**Q.** And the inhibition [8]?
**A.** 21.9% (inactive)

**Q.** With `CCOCCCNC(=O)C(c1ccc(C)cc1)N(Cc1ccc2c(c1)OCO2)C(=O)c1cnccn1` (stereo not drawn) as the molecule, how does the cell count [1] read?
**A.** 275

**Q.** And the inhibition [1]?
**A.** 13.1% (inactive)

**Q.** And the inhibition of aggregation [2]?
**A.** 16.3% (inactive)

**Q.** And the nuclei count [2]?
**A.** 102%

**Q.** And the inhibition [3]?
**A.** -40.9% (inactive)

**Q.** What about the nuclei count [3] of the same molecule?
**A.** 107%

**Q.** And the fluorescence slope [4]?
**A.** -0.471 (inactive)

**Q.** What about the NADPH fluorescence slope [5] of the same molecule?
**A.** 4.1e-05 (inactive)

**Q.** What about the slope [6] of the same molecule?
**A.** 0.00515 (inactive)

**Q.** And the inhibition [7]?
**A.** 9.6% (inactive)

**Q.** What about the inhibition [8] of the same molecule?
**A.** 17% (inactive)

**Q.** For `COc1cccc(-c2nc3n(n2)C(c2ccccc2Cl)C(C(N)=O)=C(C)N3)c1` (stereo not drawn), which cell count [1] is on record?
**A.** 595

**Q.** What about the inhibition [1] of the same molecule?
**A.** -0.8% (inactive)

**Q.** What about the inhibition of aggregation [2] of the same molecule?
**A.** -7.2% (inactive)

**Q.** What about the nuclei count [2] of the same molecule?
**A.** 114%

**Q.** What about the inhibition [3] of the same molecule?
**A.** -26.6% (inactive)

**Q.** What about the nuclei count [3] of the same molecule?
**A.** 103%

**Q.** What about the fluorescence slope [4] of the same molecule?
**A.** -0.393 (inactive)

**Q.** And the NADPH fluorescence slope [5]?
**A.** 1.7e-05 (inactive)

**Q.** And the slope [6]?
**A.** 0.00613 (inactive)

**Q.** And the inhibition [7]?
**A.** 12.1% (inactive)

**Q.** And the inhibition [8]?
**A.** 38.1% (inactive)

**Q.** Which results are given for `CCOCC(=O)Nc1sc2c(c1C(=O)OCC)CCCC2`?
**A.** cell count [1]: 300; inhibition [1]: -1.6% (inactive); inhibition of aggregation [2]: 16.6% (inactive); nuclei count [2]: 65.8%; inhibition [3]: -39.3% (inactive); nuclei count [3]: 116%; fluorescence slope [4]: -0.347 (inactive); NADPH fluorescence slope [5]: -5.2e-05 (inactive); slope [6]: 0.00551 (inactive); inhibition [7]: 9.19% (inactive); inhibition [8]: 14% (inactive)

**Q.** Which cell count [1] does the source give for `CCOC(=O)c1[nH]c(C)c(C(=O)N2CCN(C(=O)c3ccco3)CC2)c1C` here?
**A.** 780

**Q.** And the inhibition [1]?
**A.** -13.4% (inactive)

**Q.** And the inhibition of aggregation [2]?
**A.** 2.2% (inactive)

**Q.** And the nuclei count [2]?
**A.** 110%

**Q.** And the inhibition [3]?
**A.** -102% (inactive)

**Q.** What about the nuclei count [3] of the same molecule?
**A.** 101%

**Q.** And the fluorescence slope [4]?
**A.** -0.5 (inactive)

**Q.** What about the NADPH fluorescence slope [5] of the same molecule?
**A.** 1.2e-05 (inactive)

**Q.** And the slope [6]?
**A.** 0.00532 (inactive)

**Q.** And the inhibition [7]?
**A.** 16.8% (inactive)

**Q.** What about the inhibition [8] of the same molecule?
**A.** 18.7% (inactive)

**Q.** Which results are given for `COC(=O)CC(C(=O)Nc1cc(C(=O)OC)cc(C(=O)OC)c1)N1CCN(C)CC1` (stereo not drawn)?
**A.** cell count [1]: 661; inhibition [1]: -7.5% (inactive); inhibition of aggregation [2]: -3.2% (inactive); nuclei count [2]: 99.8%; inhibition [3]: -105% (inactive); nuclei count [3]: 107%; fluorescence slope [4]: -0.547 (inactive); NADPH fluorescence slope [5]: -4.3e-05 (inactive); slope [6]: 0.00646 (inactive); inhibition [7]: -2.88% (inactive); inhibition [8]: 9.86% (inactive)

**Q.** What does the source list for `O=C(CCN1C(=O)C2C3C=CC(C3)C2C1=O)NC1CCCc2ccccc21` (stereo not drawn)?
**A.** cell count [1]: 411; inhibition [1]: 7.3% (inactive); inhibition of aggregation [2]: 4.3% (inactive); nuclei count [2]: 104%; inhibition [3]: -138% (inactive); nuclei count [3]: 104%; fluorescence slope [4]: -0.441 (inactive); NADPH fluorescence slope [5]: -1.7e-05 (inactive); slope [6]: 0.00567 (inactive); inhibition [7]: 10.7% (inactive); inhibition [8]: 30.7% (inactive)

**Q.** With `Cn1c(SCC(=O)N2CCOCC2)nnc1-c1cnccn1` as the molecule, how does the cell count [1] read?
**A.** 656

**Q.** And the inhibition [1]?
**A.** 1% (inactive)

**Q.** What about the inhibition of aggregation [2] of the same molecule?
**A.** -11.1% (inactive)

**Q.** And the nuclei count [2]?
**A.** 122%

**Q.** And the inhibition [3]?
**A.** -36.3% (inactive)

**Q.** And the nuclei count [3]?
**A.** 114%

**Q.** What about the fluorescence slope [4] of the same molecule?
**A.** -0.396 (inactive)

**Q.** What about the NADPH fluorescence slope [5] of the same molecule?
**A.** 8e-06 (inactive)

**Q.** What about the slope [6] of the same molecule?
**A.** 0.00449 (inactive)

**Q.** And the inhibition [7]?
**A.** 3.04% (inactive)

**Q.** What about the inhibition [8] of the same molecule?
**A.** 21.7% (inactive)

**Q.** With `CCOC(=O)c1ccc(Oc2nc(SC)nc(N(C)C)n2)cc1` as the molecule, how does the cell count [1] read?
**A.** 467

**Q.** What about the inhibition [1] of the same molecule?
**A.** 5.5% (inactive)

**Q.** And the inhibition of aggregation [2]?
**A.** -5.2% (inactive)

**Q.** And the nuclei count [2]?
**A.** 110%

**Q.** What about the inhibition [3] of the same molecule?
**A.** -308% (inactive)

**Q.** And the nuclei count [3]?
**A.** 133%

**Q.** What about the fluorescence slope [4] of the same molecule?
**A.** -0.34 (inactive)

**Q.** What about the NADPH fluorescence slope [5] of the same molecule?
**A.** 7.8e-06 (inactive)

**Q.** And the slope [6]?
**A.** 0.00652 (inactive)

**Q.** And the inhibition [7]?
**A.** 3.96% (inactive)

**Q.** What about the inhibition [8] of the same molecule?
**A.** 4.44% (inactive)

**Q.** Which results are given for `CCOC(=O)CSc1nnc(CCc2nc3ccccc3[nH]2)n1C`?
**A.** cell count [1]: 349; inhibition [1]: -1% (inactive); inhibition of aggregation [2]: 23.8% (inactive); nuclei count [2]: 73%; inhibition [3]: 12.7% (inactive); nuclei count [3]: 93.2%; fluorescence slope [4]: -0.441 (inactive); NADPH fluorescence slope [5]: -2.8e-05 (inactive); slope [6]: 0.00684 (inactive); inhibition [7]: -7.44% (inactive); inhibition [8]: 100% (active)
